DT40 TDP1 no CPT – qHTS for Inhibitors of human tyrosyl-DNA phosphodiesterase 1 (TDP1): qHTS in cells in absence of CPT. actives 15% (n = 420,000). Potency, µM (series often up to 46.2 µM), usual class: inhibitors. DT40 Tdp1-/- hTDP1 cells, no CPT, ATP luminescence, 48 h. AID 686978, 2013; further: nearly all actives have a fitted effect of over 55% in size
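DT40 Tdp1-/-;hTDP1 cells, no CPT (DMSO vehicle only), 400 cells/well; compounds pin-transferred; ≥48 hr, 37 °C; CellTiter-Glo 30 min RT dark, luminescence read.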
KB-V1 MDR tox – KB-V1 MDR subline cytotoxicity; KB-V1 MDR cells viability, CellTiter-Glo, 72 h; actives 3.4% (n = 400,000); Potency, µM (series often up to 46.1 µM), most hits filed as cytotoxic; further: nearly all actives have a fitted effect of over 60% in size
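Cells of the MDR subline KB-V1 are plated, dosed with compound at multiple concentrations, and incubated 72 h at 37 degrees C; CellTiter-Glo is then added and luminescence read after 10 min.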
TDP1 cell CPT – DT40-hTDP1 cell growth loss with CPT. actives 12% (n = 420,000). chicken DT40 Tdp1-/-;hTDP1 cells + 20 nM CPT, ATP luminescence, 48 h. Potency, µM (highest dose often 46.2 µM), actives largely listed as inhibitors; further: nearly all actives have a fitted effect of over 55% in size
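Chicken DT40 Tdp1-/- cells stably complemented with human TDP1 were seeded at 400 cells/well in medium containing 20 nM camptothecin, exposed to pin-transferred compounds, and grown at 37 °C for at least 48 hr. Viability was read as ATP luminescence.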
HT1080 IDH1KD tx – toxicity to HT-1080 IDH1 knockdown cells (counter line) | HT-1080 IDH1 knockdown viability, ATP luminescence, 48 h | Potency, µM (top dose mostly 46.1 µM), hits mostly cytotoxic | actives 2% (n = 360,000)
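Cytotoxicity counter-line: IDH1KD HT-1080, 48 h, CellTiter-Glo. Curves classed by r2, magnitude and activity.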
KB-3-1 cytotox – kills parental KB-3-1 adenocarcinoma cells. KB-3-1 viability, CellTiter-Glo ATP luminescence, 72 h. Potency, µM (highest dose often 46.1 µM), hits mostly cytotoxic. actives 1.4% (n = 400,000). AID 1347075; further: nearly all actives have a fitted effect of over 60% in size
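KB-3-1 cells, DMEM (no phenol red) + 10% FBS; compound by pin transfer, 72 h, 37 °C. Readout: CellTiter-Glo luminescence after 10 min. Data normalized, curve-fitted.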
HT1080-NT tox – kills 2HG-producing HT-1080-NT fibrosarcoma cells; HT-1080-NT fibrosarcoma viability, CellTiter-Glo ATP luminescence, 48 h; Potency, µM (highest dose often 46.1 µM), most hits filed as cytotoxic; actives 1.6% (n = 360,000);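 further: NT is the 2HG producing partner of a matched IDH1 knockdown line; nearly all actives have a fitted effect of over 55% in size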
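Read-out is CellTiter-Glo luminescence after 10 minutes at room temperature, following 48 hours' compound treatment of HT-1080-NT cells (750 cells/well, RPMI, 5% FBS, 37 degrees C).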
Hits are given with their value; - = inactive; ? = inconclusive; . = not tested or not shown; [ ] = dose if it differs, or a comment. In the library only some 19% were active in any assay of this set; here they are far more common. The call rests on the fitted dose curve; in most records, active means well fitted curve in the direction sought with a large enough effect; inconclusive means small, poorly fitted or top-dose-only effect, or another doubt; inactive means no such curve, though single readings can be large; an effect the other way counts as inactive or inconclusive.

SMILES	DT40 TDP1 no CPT	KB-V1 MDR tox	TDP1 cell CPT	HT1080 IDH1KD tx	KB-3-1 cytotox	HT1080-NT tox
Cc1cc(C)cc(NC(=O)c2cn3c4c(ccc(Cl)c4c2=O)OC(C)C3)c1 (stereo not drawn)	-	-	-	.	-	.
CC(=O)N1CCN(c2ccccc2NC(=O)c2ccc(-c3cccc([N+](=O)[O-])c3)o2)CC1	16.4µM	-	23.1µM	-	-	-
O=c1cc(-c2ccccc2)ss1	-	-	-	-	-	-
CC1ON=C(c2ccc(F)cc2)NC1=O (stereo not drawn)	-	-	-	-	-	-
Cc1cccc(CNC(=O)c2cnc3sc(N4CCCCCC4)nn3c2=O)c1	-	.	-	.	.	.
CCOC(=O)c1[nH]c(C)c(C(=O)Nc2ccccc2F)c1C	2.59µM	3.66µM	2.31µM	?	2.31µM	?
CCN(C(=O)c1cccc(Br)c1)c1ccccc1	-	-	-	-	-	-
CC(C)Nc1nc2ccccc2c(=O)[nH]1	?	-	16µM	-	-	-
N#Cc1ccc(NC(=O)c2nc(-c3ccccc3)n(-c3ccccc3)n2)cc1	?	-	?	-	-	-
CCOc1ccc(CCN2C(=S)N([C@@H](CC(C)C)CN3CCCC3CN3C(=S)NC[C@@H]3Cc3ccc(O)cc3)C[C@@H]2Cc2ccc(O)cc2)cc1 (stereo partly drawn)	6.51µM	?	6.51µM	?	?	?
COc1ccc(CN2COc3ccc4c(-c5ccccc5)cc(=O)oc4c3C2)cc1	16µM	-	?	.	-	.
COC(=O)Cc1c(C)c2ccc3c(c2oc1=O)CN(Cc1ccccc1OC)CO3	?	-	?	.	-	.
CCOC(=O)c1[nH]c(C)c(C(=O)Nc2cc(OC)ccc2OC)c1C	0.562µM	0.501µM	0.794µM	0.562µM	1.26µM	0.631µM
COc1ccccc1CC(=O)Nc1ccc2nc(Nc3cccc(C(F)(F)F)c3)cc(C)c2c1	5.8µM	?	7.31µM	.	?	.
O=C(NCCc1ccc(Cl)cc1)C1CCCN(S(=O)(=O)N2CCCCCC2)C1 (stereo not drawn)	16µM	-	18µM	-	-	-
CC(NC(=O)C12CC3CC(CC(C3)C1)C2)C(=O)N/N=C/C1=C(N2CCOCC2)C(=C\c2cccc([N+](=O)[O-])c2)/CC1 (stereo not drawn)	12µM	-	?	-	-	-
COc1cccc(/C=N/Nc2nc(N3CCCC3)nc(N3CCCC3)n2)c1O	21µM	-	?	-[9.24 µM]	-	-
C[C@H]1CN([C@@H](C)CO)S(=O)(=O)c2ccc(C#Cc3ccccn3)cc2O[C@H]1CN(C)Cc1ccc(F)cc1	?	-	?	-	-	-
C[C@@H]1CN([C@@H](C)CO)C(=O)CCCn2cc(nn2)CO[C@H]1CN(C)S(=O)(=O)c1ccc2ccccc2c1	?	-	?	-	-	-
Cc1ccc(C(C)C)c(OCC(=O)Nc2cccc(-c3nc4ncccc4o3)c2)c1	21µM	?	21µM	.	-	.
Cc1cc(C)c(NC(=O)CN(C)S(=O)(=O)c2ccc3c(c2)n(C)c(=O)c(=O)n3C)c(C)c1	-	-	?	-	-	-
Cc1cccc(NC(=O)CSc2nc3ccccc3nc2N2CC(C)OC(C)C2)c1 (stereo not drawn)	?	-	?	-	?	-
c1ccc2c(-c3c[nH]c4ccccc34)c3ccccc3nc2c1	16.4µM	-	?	?	-	?
CN(C)c1ccc(NC(=O)CSc2nnc(-c3ccco3)c(-c3ccco3)n2)cc1	16µM	-	?	-	-	-
O=S(=O)(c1ccc(Oc2ccc(F)c(Cl)c2)nc1)N1CCOCC1	-	23µM	-	-	-	-
SMILES	DT40 TDP1 no CPT	KB-V1 MDR tox	TDP1 cell CPT	HT1080 IDH1KD tx	KB-3-1 cytotox	HT1080-NT tox
CCCc1nc2cc(C)c(Br)c(C)n2c1CC1CCCCC1	2.9µM	-	4.1µM	?	16µM	?
O=C(NN1CCOCC1)c1cc(-c2ccncc2)nc2ccccc12	-	-	-	-	-	?
COc1ccc2c(c1)N(C)/C(=C/c1cccc[n+]1C)S2	0.01µM	-	0.26µM	13µM	1.6µM	?
CCCN1CCN(c2cc3c(cc2F)c(=O)c(S(=O)(=O)c2ccc(Cl)cc2)cn3C)CC1	23.1µM	-	?	.	-	.
O=C(O)CC(NS(=O)(=O)c1ccc(Br)s1)c1ccccc1 (stereo not drawn)	-	?	-	.	-	.
CC(=O)Nc1cccc(NC(=O)c2ccccc2Cl)c1	-	-	-	-	-	-
CCCCC(=O)Nc1ccc(C(=O)Nc2nc(CC(=O)OCC)cs2)cc1	?	-	22µM	-	-	-
Cc1cc(C(=O)Cn2nnc(-c3ccc(Cl)cc3)n2)c(C)n1CC1CCCO1 (stereo not drawn)	?	?	11.6µM	-	-	?
CCC(c1nnc(SCC(=O)Nc2cccnc2Cl)n1-c1ccccc1)N(C)C (stereo not drawn)	-	-	-	-	-	-
Cc1ccc2c(CN3CCN(Cc4ccccc4)CC3)cc(=O)oc2c1C	18.4µM	-	?	-	-	-
O=C(C1CCCN(S(=O)(=O)c2ccc(F)cc2)C1)N(Cc1cccs1)C1CC1 (stereo not drawn)	18µM	-	13µM	-	-	-
CCOc1ccc(NC(=O)CSc2nnc3c(n2)[nH]c2ccc(S(=O)(=O)N4CCCCC4)cc23)cc1	16µM	.	13µM	?	.	?
CC1CCC(NC(=O)c2ccc3c(c2)N(Cc2ccccc2F)C(=O)c2ccccc2S3)CC1 (stereo not drawn)	?	-	?	.	-	.
CCCn1c2ccccc2c2cnn(CC(=O)Nc3cccc(C(=O)OCC)c3)c(=O)c21	-	.	-	.	.	.
COc1ccc(NC(=O)c2cnc3cc(C)ccn3c2=O)c(OC)c1	-	?	-	.	-	.
COc1cc(/C=N/NC(=O)C23CC4CC(CC(C4)C2)C3)cc(Br)c1O	-	-	-	-	?	-
COc1ccccc1C(=O)Oc1ccc2c(c1)O/C(=C\c1ccncc1)C2=O	13µM	-	-	?	-	-
O=C(COC(=O)CCCN1C(=O)c2cccc3cccc(c23)C1=O)Nc1ccc(Cl)cc1	-	-	-	-	-	-
Cc1c(C(=O)Nc2ccc(F)cc2)oc2ccc(S(=O)(=O)N3CCC4(CC3)OCCO4)cc12	22µM	?	16µM	-	-	?
Cn1c2ccccc2c2cnn(CC(=O)N3CCCCC3)c(=O)c21	-	-	-	-	-	-
